Source: PubChem BioAssay AID372 (MTDP, 2006)
The campaign covered roughly 100,000 compounds. About 770 (0.77%) were called active. The sample holds actives, similar compounds and a random draw of the others, so the mix is not that of the screen. No stated cut-off is given here; in the data, active means inhibition above about 50%; inactive means the rest.

target: Gag-Pol polyprotein (Human immunodeficiency virus type 1 group M subtype B (isolate HXB2)) (UniProt P04585); assay: RNase H inhibition, HIV 1 Gag Pol polyprotein, FRET biochemical assay, screening (AID 372); conditions: HIV-1 RT RNase H, FRET RNA/DNA substrate fluorescence; at 10 µM; active compounds read high

SMILES	inhibition
COc1ccc(Br)cc1/C=C1\SC(N2CCOCC2)=NC1=O	52% (active)
COc1cc(NC(=O)c2ccc(C(C)(C)C)cc2)ccc1NC(=O)c1cc2ccccc2o1	7% (inactive)
CCOc1ccc(C2=NNC(=O)CC2)cc1	10% (inactive)
CCC1CCc2c(sc(NC(=O)c3ccc([N+](=O)[O-])cc3Cl)c2C(=O)OC)C1 (stereo not given)	0% (inactive)
CCCCNCCCCCOc1ccccc1C(C)C	5% (inactive)
O=C(NC(=S)Nc1ccc(Cl)c([N+](=O)[O-])c1)c1ccc(-c2ccccc2)cc1	13% (inactive)
COc1ccc2oc(=O)c(-c3csc(Nc4ccc(C(C)=O)cc4)n3)cc2c1	1% (inactive)
O=C(N/N=C/c1cc([N+](=O)[O-])ccc1O)c1ccc(O)c(O)c1	35% (inactive)
CCN1C(=O)/C(=C/c2cc(Cl)cc(Cl)c2OCCOc2ccccc2OC)SC1=S	7% (inactive)
COc1ccccc1N=Cc1c(O)n(-c2ccccc2F)c(=O)[nH]c1=O	8% (inactive)
O=C(C[n+]1cccc(NC(=O)c2ccccc2)c1)c1ccc2c(c1)Cc1ccccc1-2	24% (inactive)
O=C1NC(=O)N(Cc2ccco2)C(=O)/C1=C/c1ccc(OCCOc2ccccc2)cc1	13% (inactive)
O=C(COc1ccc([N+](=O)[O-])cc1)Nc1ccc2oc(-c3ccccc3Cl)nc2c1	53% (active)
CC(=O)Nc1nc(-c2ccc(Cl)cc2)nc(C)c1C(C)=O	3% (inactive)
CCCOC(=O)c1ccc(NC(=S)NC(=O)c2ccc(OCCC)cc2)cc1	20% (inactive)
Cc1cc2ncn(S(=O)(=O)c3cc([N+](=O)[O-])ccc3Cl)c2cc1C	57% (active)
O=C(O)c1ccc(C(=O)Nc2ccccc2Br)c(C(=O)O)c1	54% (active)
NS(=O)(=O)c1ccc(CNC2CC(=O)N(CCc3ccccc3)C2=O)cc1 (stereo not given)	9% (inactive)
O=C(COc1ccc2ccccc2c1)Nc1ccccc1C(=O)Nc1ccccc1	54% (active)
O=C(CN1C(=O)c2cccc3cccc(c23)C1=O)OCc1ccc2c(c1)OCO2	53% (active)
Cn1c2ccccc2c2nnc(SCCN3CCOCC3)nc21	0% (inactive)
N#C/C(=C\c1cccc([N+](=O)[O-])c1)c1nc(-c2cccc([N+](=O)[O-])c2)cs1	6% (inactive)
Cc1ccc(-c2nc3ccccc3[nH]2)cc1NC(=O)c1cc2ccccc2o1	8% (inactive)
CC(=O)C1C(=O)c2cc([N+](=O)[O-])ccc2C1=Nc1ccc(Br)cc1 (stereo not given)	6% (inactive)
CC(/C=C/c1ccco1)=N/NC(=O)COc1cccc(Cl)c1	14% (inactive)

SMILES	inhibition
O=C(Cc1ccc(Cl)cc1)Nc1ccc2oc(-c3cccc(Br)c3)nc2c1	49% (inactive)
Cc1cc(C)c(S(=O)(=O)NC(=O)C23CC4CC(CC(C4)C2)C3)c(C)c1	2% (inactive)
CC(C)(C)C1CCC(C(=O)N/N=C/c2ccc(Cl)s2)CC1 (stereo not given)	5% (inactive)
Cc1cc(Br)c(-c2ccc(/C=C3/NC(=S)NC3=O)o2)cc1C	24% (inactive)
Cc1cc(C)c(C#N)c(SCC(=O)Nc2ccc(Cl)cc2)n1	1% (inactive)
CCOC(=O)c1c(NC(=O)c2cc(-c3ccc(C(C)C)cc3)nc3ccccc23)sc(C(N)=O)c1C	55% (active)
O=Cc1cccc(OCc2ccc(Cl)cc2Cl)c1	32% (inactive)
C#CCOc1ccc(/C=C2/C(=O)NC(=O)N(c3ccccc3F)C2=O)cc1	0% (inactive)
O=C1NC(=O)C(=Cc2ccccc2OCc2ccccc2F)C(=O)N1	4% (inactive)
COC(=O)c1c(NC(=O)c2c(F)c(F)c(F)c(F)c2F)sc2c1CCCCC2	26% (inactive)
O=C(O)c1cccc([N+](=O)[O-])c1C(=O)Nc1cccc(Cl)c1	7% (inactive)
Cc1nc(-c2ccccc2)sc1C(=O)Nc1ccc(-c2cn3ccccc3n2)cc1	6% (inactive)
COc1ccc(C(=O)NC(CC(=O)O)c2ccccc2)cc1 (stereo not given)	0% (inactive)
COc1ccc(-n2nc3ccc(NC(=O)c4ccc(I)cc4)cc3n2)cc1	51% (active)
O=C1S/C(=C/c2cccc(Br)c2)C(=O)N1c1ccccc1	12% (inactive)
Nc1c2c(cc3ccccc13)C(=O)c1ccccc1C2=O	46% (inactive)
COc1cccc(OCCCCOc2ccc(Cl)cc2C)c1	29% (inactive)
CC(=O)Nc1ccccc1NC(=O)c1cccc(F)c1	0% (inactive)
N#Cc1c(SCC(=O)c2ccc(Cl)cc2)nc2c(c1-c1ccco1)CCCC2	12% (inactive)
O=C(CSc1nnc(-c2ccccc2)n1-c1ccccc1)N/N=C/C=C/c1ccccc1	15% (inactive)
Cc1cc(C)c(S(=O)(=O)Nc2cc(Br)c(O)c3ccccc23)c(C)c1	18% (inactive)
O=C1C=CC(=O)N1c1ccc(-c2nc3ccc(N4C(=O)C=CC4=O)cc3[nH]2)cc1	14% (inactive)
COc1cccc(NC(=O)c2ccc(CN(c3ccc(C)c(C)c3)S(C)(=O)=O)cc2)c1	3% (inactive)
O=C1NC(=O)N(Cc2ccco2)C(=O)/C1=C\c1ccc(-c2cccc(Cl)c2Cl)o1	46% (inactive)
Cc1ccc(Sc2ccc(/C=C(\C#N)C(=O)NCc3ccccc3)o2)cc1	50% (active)

SMILES	inhibition
Cc1ccc(N=C2NC(=O)/C(=C/c3ccccc3)S2)cc1	9% (inactive)
COc1cc(/C=N/n2cnnc2)ccc1OCCSc1ccc(C)cc1	15% (inactive)
O=S(=O)(c1cc(Cl)ccc1Cl)n1ccnc1	0% (inactive)
CCCCCOc1ccc(/C=N\Nc2nc(-c3ccccc3)cc(-c3ccccc3)n2)cc1	8% (inactive)
CCOc1ccccc1N(CC(=O)N/N=C(\C)c1cccc(NC(=O)c2ccccc2)c1)S(=O)(=O)c1ccccc1	5% (inactive)
CCOc1ccccc1N(CC(=O)N/N=C(\C)c1cccc(Br)c1)S(C)(=O)=O	66% (active)
O=C1OC(c2ccccc2)=N/C1=C\c1ccc(F)c(Br)c1	16% (inactive)
O=C(O)c1cccc(N2C(=O)c3ccc(Br)cc3C2=O)c1	1% (inactive)
O=C1C=CC(=O)C(c2cccc(C(F)(F)F)c2)=C1	71% (active)
COc1ccccc1-n1c(O)c(C=C2C=Nc3ccccc32)c(=O)[nH]c1=S	7% (inactive)
O=C(Nc1ccc(-c2ccc(NC(=O)c3ccccc3Cl)c(Cl)c2)cc1Cl)c1ccccc1Cl	51% (active)
CCOc1ccc(C(=O)Nc2cccc(-c3nc4cc(C)ccc4o3)c2C)cc1Br	11% (inactive)
O=C(O/N=C(/c1ccccc1)c1ccncc1)c1ccc(Cl)cc1Cl	18% (inactive)
N#C/C(=C\c1ccc(-c2ccc([N+](=O)[O-])cc2Br)o1)C(N)=O	22% (inactive)
Nc1ccc(C2=Nc3cccc4cccc(c34)N2)cc1	56% (active)
S=c1[nH]c2ccccc2n1CCOc1ccc(Cl)cc1	39% (inactive)
O=C(Nc1ccc2oc(-c3ccc(Cl)c(Cl)c3)nc2c1)c1ccc(F)cc1	60% (active)
O=[N+]([O-])c1ccc(NC(=S)Nc2ccccc2)c(O)c1	2% (inactive)
CN(C(=O)c1ccc(Cl)cc1Cl)c1ccccc1	1% (inactive)
CCOc1ccc(C(=O)Nc2ccc(NC(=O)c3ccccc3)cc2)cc1[N+](=O)[O-]	56% (active)
COc1ccc(Cl)cc1/C=C1\C(=O)NC(=S)N(c2cccc(Cl)c2Cl)C1=O	8% (inactive)
CCOC(=O)c1c(NC(=O)c2cc(-c3ccccc3)nc3ccccc23)sc(C(N)=O)c1C	24% (inactive)
CC1=NN(c2ccc(S(N)(=O)=O)cc2)C(=O)/C1=C\c1cccc([N+](=O)[O-])c1	12% (inactive)
COc1cc(/C=C2\SC(=O)N(c3ccccc3)C2=O)ccc1O	27% (inactive)
O=C(Nc1ccccc1C#Cc1ccccc1)C(c1ccccc1)c1ccccc1	8% (inactive)

SMILES	inhibition
O=C(N/N=C/c1ccc(Cl)c([N+](=O)[O-])c1)c1cc2ccccc2o1	59% (active)
Cc1ccccc1N1C(=O)c2cccnc2C1=O	22% (inactive)
CC(C)(C)C1=CC(C(C)(C)C)=C([N+](=O)[O-])C(=O)C1=O	6% (inactive)
COc1ccc(Cl)cc1C(=O)Nc1cccc(-c2nc3ncccc3o2)c1C	3% (inactive)
CCOC(=O)COc1c(Cl)cc(/C=C2\C(=O)NC(=O)N(c3ccc(F)cc3)C2=O)cc1Cl	2% (inactive)
S=C(Nc1cccc2ccccc12)N1CCN(C(c2ccccc2)c2ccccc2)CC1	5% (inactive)
Cc1ccc(S(=O)(=O)Nc2ccccn2)cc1C	0% (inactive)
Cc1cccc(N2C(=O)NC(=O)/C(=C\c3cccn3-c3ccccc3)C2=O)c1	22% (inactive)
COc1ccc(C(=O)OCC(=O)c2ccc(Br)cc2)cc1OC	16% (inactive)
CCc1cc(CC)c(/C=N/O)c(CC)c1/C=N/O	0% (inactive)
Cc1ccc(S(=O)(=O)Oc2cccc(/C=C3\SC(=S)NC3=O)c2)cc1	53% (active)
O=c1c(C=NCC2CCCO2)c(C(F)(F)F)[nH]n1-c1nc2ccccc2s1 (stereo not given)	0% (inactive)
Cc1cc([N+](=O)[O-])ccc1-c1ccc(/C=C2/C(=O)NC(=O)N(c3ccccc3)C2=O)o1	17% (inactive)
O=[N+]([O-])c1ccc2c(c1)C(C#Cc1ccccc1)C1CCCCC1(N1CCOCC1)O2 (stereo not given)	57% (active)
Cc1ccc2nc(-c3ccc(NC(=O)Cc4ccc(Cl)cc4)cc3)sc2c1	24% (inactive)
O=C(Nc1ccc2oc(-c3cc(Br)ccc3Cl)nc2c1)c1ccccc1	29% (inactive)
NC(=O)c1cccc2c1NC(C(=O)O)C1CC=CC21 (stereo not given)	22% (inactive)
CCOC(=O)C1CCN(C(=O)COc2ccc(C)cc2C)CC1	4% (inactive)
COc1ccc(Br)cc1CNC12CC3CC(CC(C3)C1)C2	6% (inactive)
O=C1NC(=O)N(Cc2ccco2)C(=O)/C1=C\c1ccc(-c2ccc(Cl)c(Cl)c2)o1	41% (inactive)
COc1ccc(C(=O)CSc2nnc(-c3ccccc3)n2-c2ccc(Cl)cc2)cc1	6% (inactive)
COc1cc(/C=C2\C(=O)N(c3ccc(S(N)(=O)=O)cc3)N=C2C)ccc1OCc1ccccc1	53% (active)
O=C(COc1ccc(Cl)cc1Cl)Nc1ccc(O)c(-c2nc3ccccc3s2)c1	61% (active)
O=C1C=C/C(=N\S(=O)(=O)c2ccccc2)C=C1Cl	19% (inactive)
COc1cc(/C=C2\C(=O)NC(=O)N(C(C)(C)C)C2=O)cc(OC)c1O	18% (inactive)
